Mm-Cpn inhibitor = M. maripaludis TRiC chaperonin inhibition. 330,000 compounds, 0.031% hits. purified Mm-Cpn ATPase, ADP Transcreener TR-FRET. Potency, µM (top dose mostly 76.9 µM), for inactives: top-dose activity, negative = inhibition, most hits filed as inhibitors. AID 504842; note: % is set by controls: 0 for no effect and ±100 for the full control effect; nearly all actives have a fitted effect of over 80% in size
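Purified archaeal chaperonin (25 nM final) was preincubated with compound for 10 min at 37°C, then ATP (10 uM final) was added for 30 min at 37°C in Tris pH 7.4/KCl/MgCl2/DTT buffer. ADP was quantified by HTRF Transcreener TR-FRET.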
ClpP mod = qHTS Assay for Activators of ClpP | ATP-dependent Clp protease proteolytic subunit (Bacillus subtilis (strain 168)), P80244 | purified B. subtilis ClpP, FRET peptide cleavage, 20 min | Potency, µM (highest dose often 57.5 µM), without a hit: top-dose activity change, negative = active | 340,000 compounds, 1.9% hits | AID 651965, 2013; active = well fitted falling curve with a large enough effect; inconclusive = small, poorly fitted or top-dose-only effect; inactive = no such curve, though single readings can be large or run the other way; note: the source files actives as falling curves though it sought activators and does not explain the sign; nearly all actives have a fitted effect of over 65% in size
Target sequence (P80244 whole entry, looked up): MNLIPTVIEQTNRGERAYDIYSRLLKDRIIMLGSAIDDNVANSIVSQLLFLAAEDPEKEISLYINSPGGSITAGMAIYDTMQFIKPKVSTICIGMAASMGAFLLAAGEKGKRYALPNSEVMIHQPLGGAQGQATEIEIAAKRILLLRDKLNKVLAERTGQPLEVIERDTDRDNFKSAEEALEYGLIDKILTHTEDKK
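Buffer: 100 mM Tris/HCl pH8, 100 mM KCl, 0.05% low protease BSA, 2.5% glycerol, 0.01% Tween-20. ClpP 10 microg/mL final; 20 min RT; delta FRET normalized to ADEP and DMSO controls.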
a7 integrin act = activators of alpha7 integrin expression for muscular dystrophy | alpha7betagal myoblasts, beta-gal FDG fluorescence, 48 h | 350,000 compounds, 0.064% hits | AID 624291 | Potency, µM (highest dose often 38.3 µM), for the others: at the top dose activation, most hits filed as activators;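 note: 100% = response of the positive control SU9516; nearly all actives have a fitted effect of over 60% in size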
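alpha7betagal+/- myoblasts (passage 13, 250/well) treated 48 h at 37C with compounds at 1:260 dilution of DMSO stock. Lysed, then beta-galactosidase activity read as FDG fluorescence (ex 480/em 540) after 30 min, with pre-read for autofluorescence.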
USP2a inh = USP2a (human) protease inhibition; Potency, µM (top dose mostly 38.3 µM), without a hit: at the top dose activity change, negative = inhibition, actives largely listed as inhibitors; O75604; AID 463254; USP2 core, Ub-CHOP2 coupled fluorogenic reporter, 485/531; 330,000 compounds, 0.01% hits;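 note: plate controls were DMSO wells for no effect and full inhibition by NEM control for full effect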
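Cell-free coupled assay: 10nM USP2 core preincubated 30min RT with compound in Tris-HCl pH 8.0/CaCl2/CHAPS buffer, then 25nM Ub-CHOP2 and 25nM reporter substrate; fluorescence (Ex 485/Em 531) read after 60min RT, normalized to NEM inhibition, concentration-response curves fitted.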
p53 reactivation = re-activators of mutant p53; H1299 p53-A138V BP100-luciferase reporter, luminescence, 24 h; Potency, µM (highest dose often 92.2 µM), inactives show at the highest dose activity change, positive = activation, hits mostly activators; 320,000 compounds, 0.063% hits; AID 504706; note: % of control where 0% means no effect; nearly all actives have a fitted effect of over 45% in size
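H1299 (p53-null), stable ts p53-A138V + BP100-Luc; 1000 cells/well, Opti-MEM/10% FBS; cpd 4 pt, 1:5; 24 h, 37 deg C, 5% CO2; detection reagent 10 min RT; luminescence.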
Eya2 inh = Eya2 (human) phosphatase inhibition. recombinant Eya2, OMFP fluorescence dephosphorylation (OMFP is methylfluorescein phosphate). O00167. 330,000 compounds, 0.006% hits. Potency, µM (doses to about 76.9 µM), for the others: at the highest dose activity, negative = inhibition, usual class: inhibitors; note: % is set by controls: 0 for no effect and ±100 for the full control effect
Target sequence (O00167 whole entry, looked up): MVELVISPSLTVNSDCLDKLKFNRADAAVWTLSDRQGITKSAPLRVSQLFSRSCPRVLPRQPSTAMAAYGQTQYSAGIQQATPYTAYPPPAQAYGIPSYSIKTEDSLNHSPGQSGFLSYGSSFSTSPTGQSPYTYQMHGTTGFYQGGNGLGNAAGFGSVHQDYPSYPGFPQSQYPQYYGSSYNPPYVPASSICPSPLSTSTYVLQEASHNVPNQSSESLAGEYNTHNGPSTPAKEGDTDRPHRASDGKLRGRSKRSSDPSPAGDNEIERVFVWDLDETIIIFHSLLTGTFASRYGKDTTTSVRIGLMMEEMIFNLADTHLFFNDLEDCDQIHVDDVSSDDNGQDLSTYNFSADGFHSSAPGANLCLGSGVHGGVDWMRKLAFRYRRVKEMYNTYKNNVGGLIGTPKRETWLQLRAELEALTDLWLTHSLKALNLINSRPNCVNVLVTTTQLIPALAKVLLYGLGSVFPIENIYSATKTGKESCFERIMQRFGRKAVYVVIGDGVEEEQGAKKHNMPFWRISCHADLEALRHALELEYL
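Eya2 protein (added as 0.2 uM solution) was preincubated with compound for 10 min at ambient temperature in 50 mM HEPES pH 7.5, 50 mM NaCl, 5 uM MgCl2, 0.05% BSA, 1 mM DTT. OMFP (added at 50 uM) then reacted 10 min; fluorescence read at 485/525 nm.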
ClpP inh valid = validation of B. subtilis ClpP protease hits (inhibitors) | 470 compounds, 40% hits | shares compounds with ClpP mod | Potency, µM (doses to about 57.5 µM), inactives show at the top dose activity change, negative = inhibition, usual class: inhibitors | purified B. subtilis ClpP, FRET-FV substrate cleavage, 20 min; note: % is set by controls: 0 for no effect and ±100 for the full control effect; nearly all actives have a fitted effect of over 70% in size
Starred values were filed as active, the others as inactive; [ ] = remark or other dose. Only a selection was taken, and hits are over-represented in it overall. Unless noted, calls come from the whole dose curve; as a rule, active = well fitted curve in the direction sought with a large enough effect; inconclusive = small, poorly fitted or top-dose-only effect, or another doubt; inactive = no such curve, though single readings can be large; an effect the other way counts as inactive or inconclusive. Potency is the fitted concentration of half-maximal effect.

What do the screens show for `COc1ccc(C(C(=O)NC2CCCC2)N(C(=O)c2ccco2)c2cc3c(cc2C(C)=O)OCO3)cc1` (centres undefined)?
Mm-Cpn inhibitor: 0%; ClpP mod: 3.2µM*; a7 integrin act: 1%; USP2a inh: 0%; p53 reactivation: -8%; Eya2 inh: 1%; ClpP inh valid: 0%

How did COc1cc2c(cc1OC)C(COc1ccc3c(C)cc(=O)oc3c1)N(C(=O)c1ccccc1F)CC2 (centres undefined) do in these assays?
ClpP mod: 91%; ClpP inh valid: inconclusive

What do the screens show for `COc1cc2c(NC3CCN(C)CC3)nc(N3CCCN(C)CC3)nc2cc1OCCCC(C)C`?
ClpP mod: 4%

How did CC(=O)c1nnn(-c2nc(C#N)nc(N3CCOCC3)n2)c1C do in these assays?
ClpP mod: 0%

What do the screens show for `Cc1cccc(C)c1NC(=O)c1oc2c(c1C)-c1nn(Cc3ccccc3)cc1CC2`?
ClpP mod: -12%

Results for c1ccc2[nH]c(NCCCN3CCOCC3)nc2c1 ?
Mm-Cpn inhibitor: 0%; ClpP mod: 1%; a7 integrin act: -2%[7.66 µM]; USP2a inh: 0%; p53 reactivation: 6%; Eya2 inh: -3%

What do the screens show for `Cc1ccc2cc(CN(CC3CCCO3)C(=O)NC3CCCCC3)c(=O)[nH]c2c1C` (centres undefined)?
Mm-Cpn inhibitor: 3%; ClpP mod: inconclusive; a7 integrin act: inconclusive; USP2a inh: 0%; p53 reactivation: 3%; Eya2 inh: 1%

What do the screens show for `CC(=O)Nc1ccc2nc(-c3ccccc3)cn2c1`?
Mm-Cpn inhibitor: -2%; ClpP mod: 3.5µM*; a7 integrin act: 9%; USP2a inh: 9%; p53 reactivation: inconclusive; Eya2 inh: -2%; ClpP inh valid: 22µM*

How did CCOc1ccc(OCC)c(NC(=O)c2cnc3c(-c4ccccc4)c(C)nn3c2C)c1 do in these assays?
ClpP mod: 4%

Results for Cc1ccc(-n2c(-c3ccco3)nc3nc4ccccc4nc32)cc1F ?
Mm-Cpn inhibitor: 2%; ClpP mod: 2.8µM*; a7 integrin act: 6%; USP2a inh: 4%; p53 reactivation: 2%; Eya2 inh: -9%; ClpP inh valid: inconclusive

How did O=C1CC(c2ccccc2)Cc2nc3nc(C(F)(F)F)nn3cc21 (centres undefined) do in these assays?
Mm-Cpn inhibitor: 0%; ClpP mod: 79%; a7 integrin act: 3%; USP2a inh: 2%; p53 reactivation: -1%; Eya2 inh: 9%; ClpP inh valid: 24%

How did Cc1ccc(S(=O)(=O)Nc2ccc3c(c2)c(C(=O)OC(C)C)c(C)n3S(=O)(=O)c2ccc(C)cc2)cc1 do in these assays?
ClpP mod: -5%

How did CN1C(=O)C2(OCC(C)([N+](=O)[O-])CO2)c2ccccc21 (centres undefined) do in these assays?
Mm-Cpn inhibitor: -1%; a7 integrin act: 6%; USP2a inh: 0%; p53 reactivation: 3%; Eya2 inh: -3%

What do the screens show for `COc1cccc(/C=C/c2ccc3ccccc3[n+]2C)c1OC`?
ClpP mod: 4%

What do the screens show for `CCCCc1nn2c(=O)cc(COC(=O)c3cccs3)nc2s1`?
ClpP mod: -2%

How did Cc1ccccc1Nc1c(-c2cc(Br)ccc2F)nc2ccccn12 do in these assays?
ClpP mod: 4.5µM*; ClpP inh valid: -7%

How did Fc1ccc2nc(Nc3nc4c(F)cc(F)cc4s3)sc2c1 do in these assays?
Mm-Cpn inhibitor: -9%; ClpP mod: 8.9µM*; a7 integrin act: 16%; USP2a inh: 3%; p53 reactivation: 16%; Eya2 inh: -6%; ClpP inh valid: inconclusive

What do the screens show for `O=C(Cn1c(=O)n(Cc2ccc(C(=O)NCc3ccc4c(c3)OCO4)cc2)c(=O)c2ccccc21)Nc1ccccc1F`?
ClpP mod: 4%

Results for Cc1cc(C)n2nc(-c3sccc3-n3c(C)ccc3C)cc2n1 ?
Mm-Cpn inhibitor: -6%; ClpP mod: 36%; a7 integrin act: -8%; USP2a inh: 0%; p53 reactivation: inconclusive; Eya2 inh: -31%; ClpP inh valid: inconclusive

What do the screens show for `CCC(C(=O)OCC(=O)Nc1ccc(OC)cc1OC)c1ccccc1` (centres undefined)?
Mm-Cpn inhibitor: 0%; a7 integrin act: 10%; USP2a inh: -1%; p53 reactivation: 15%; Eya2 inh: -10%

Results for CCCCOc1ccc(CC(=O)N(C)O)cc1 ?
ClpP mod: 0%

What do the screens show for `O=C(COC(=O)CNC(=O)C1CCCCC1)NC1CCCC1`?
ClpP mod: 0%

How did CN(C)C(=O)c1ccc(/C=C/c2ccnc3ccccc23)cc1 do in these assays?
ClpP mod: -6%

What do the screens show for `Cc1ccccc1C(=O)Nc1cccc(NC(=O)c2ccc(-c3ccc(Br)cc3)o2)c1`?
Mm-Cpn inhibitor: -3%; ClpP mod: 139%; a7 integrin act: -14%; USP2a inh: 1%; p53 reactivation: 5%; Eya2 inh: -18%; ClpP inh valid: inconclusive

How did O=C(Nc1ccccc1)c1cc2c(-c3ccccc3)nn(-c3ccccc3)c2s1 do in these assays?
ClpP mod: 7.1µM*; ClpP inh valid: 19µM*

What do the screens show for `FC(F)(F)c1cc(-c2ccccc2)nc(NCC2CCCO2)n1` (centres undefined)?
Mm-Cpn inhibitor: 0%; ClpP mod: -16%; a7 integrin act: -8%; USP2a inh: 2%; p53 reactivation: -19%; Eya2 inh: -30%

How did Cc1cc(NC(=O)COC(=O)c2ccccc2OCCOc2ccccc2)ccc1Br do in these assays?
ClpP mod: -2%

What do the screens show for `CCc1cccc2c(SC(C)C(=O)NCC3CCCO3)nc(-c3ccccc3)nc12` (centres undefined)?
Mm-Cpn inhibitor: -1%; ClpP mod: 1%; a7 integrin act: 11%; USP2a inh: 0%; p53 reactivation: -2%; Eya2 inh: 11%

How did CCOC(=O)N1CCN(C(=O)c2ccc(S(=O)(=O)Nc3ccc(C)cc3)cc2)CC1 do in these assays?
Mm-Cpn inhibitor: -2%; ClpP mod: 115%; a7 integrin act: -33%; USP2a inh: 4%; p53 reactivation: -4%; Eya2 inh: -1%; ClpP inh valid: -1%
